# Laboratory results taken from the supplement of paper PMC6555819.
# Experiments:
# Experiment in all cases: PBM binding z-score (relative to random genomic background probes); higher = stronger binding; sequences stand for … in GC…GCGATTGACAGCGTAGAATGAAGG
# [1] = tested on: RARb homodimer (NR concentration 270 nM)
# Outline: (§1)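 Custom Agilent 4×180K protein-binding microarrays carried double-stranded probes, each with a 34-nt variable region. These regions held direct-repeat seeds, single-nucleotide variants, half-site ablations and random human genomic background sequences. Ligand-free nuclear receptor dimers were incubated on the arrays for 1 h, antibodies against each partner (one per run) detected binding, and scanned fluorescence was regression-normalized. Binding z-scores take the random background probes as reference.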
# [2] = tested on: RARg:RXRa (NR concentration 270 nM, RXRa partner concentration 90 nM)
# Outline: as §1
# [3] = tested on: RARg homodimer (NR concentration 270 nM)
# Outline: as §1
# [4] = tested on: RXRa DBDmut IVT, anti-RXR (DBD mutation: RXRa K156A/R161A, NR concentration 90 nM)
# Outline: as §1
# [5] = tested on: RXRa homodimer (NR concentration 180 nM)
# Outline: as §1
# [6] = tested on: THRa:RXRa (NR concentration 90 nM, RXRa partner concentration 90 nM)
# Outline: as §1
# [7] = tested on: THRa homodimer (NR concentration 90 nM)
# Outline: as §1
# [8] = tested on: VDR homodimer (NR concentration 270 nM)
# Outline: as §1
Sequence,PBM binding z-score [1],PBM binding z-score [2],PBM binding z-score [3],PBM binding z-score [4],PBM binding z-score [5],PBM binding z-score [6],PBM binding z-score [7],PBM binding z-score [8]
AACACAGGGTCACTAGGCCAGAGTAGGTACGAAT,3.3,5.06,4.83,2.79,5.24,3.3,1.02,2.44
ACTATTAGTTGACTTAGGGCAGCCGATACGACGC,0.54,0.527,0.729,0.712,0.378,0.635,0.246,0.0585
CGACCTAGGTCAAGGACAGTGAATCTCCGCACGC,3.02,4.65,4.69,1.82,3.41,3.39,2.25,0.294
CAAACTAGGTCACCGGAAGGTCAAAGTGCGCATG,5.82,8.58,7.66,2.19,6.73,4.72,3.05,3.53
CCTGCTAGGTCAATGGTCAACTAAAGCAGCTCGC,3.11,3.77,4.5,1.64,2.55,2.41,0.723,0.324
TTACCAAAGTGAAGGTCGTTGATCCCTCTGTAGA,0.733,0.112,-0.254,0.0594,0.926,0.74,-0.495,0.739
GCGACTGGGGCATCAGCAGGTTACCATCACTTAA,0.92,0.879,0.45,-0.0239,0.259,0.783,0.0403,-0.183
TCTAGTTGCTCACGGAGGTCACACACGACGGGTA,4.16,4.02,3.73,1.11,4.32,3.46,2.22,2.06
GGAAGGAGGGCAAGTTGATAGCAGAGTTTGATGG,2.04,1.51,1.88,0.971,0.655,1.08,1.12,2
GGAACGAGGGCAAAGTTTATAGCATCTGTCGACG,1.8,2.31,2.04,2.61,2.22,1.63,-0.279,2.22
CCGACTGGGGCAGAAAAGTTACCATACCATCCGG,-0.232,-0.197,0.109,-0.438,-0.0105,-0.43,-0.509,-0.39
TCGAGTAGGTTAGTCGGAGCATTCAGCCAACATA,-0.533,-0.461,-0.343,-0.252,-0.401,-0.658,-0.781,-0.514
AGAATGTGGTTATTAAGATCAGGGAATTGCGGTC,0.199,-0.113,0.223,-0.0893,0.0791,0.147,0.17,0.201
TGGCCTAGGTCATTCAGGGGCCAGTATAGAAAGC,3.18,6.37,5.07,1.39,3.29,3.47,0.314,1.37
CCTTACGGGTCACTCCAGGTTATAGAATCGGAGT,3.06,4.57,4.54,1.91,4.61,5.18,0.576,1.39
CGAACTAGGTCATAACAGGACAGTGAAGGATGAT,2.36,3.28,3.91,1.66,2.37,4.04,0.443,0.892
CCTACTGGGCCATTCAGAGATCATTGATCATATG,-0.395,-0.116,0.345,-0.0997,-0.144,-0.209,-0.607,-0.171
CGAACTAGGTCAAGGAAAGTGAATCTCCGCACGC,2.71,3.5,3.7,1.16,2.43,2.42,0.746,0.143
CCGACTGGGTCAGAAAGGTTACCATACCATCCGG,3.1,3.34,3.44,-0.333,3.12,2.09,0.207,1.14
ACTCGGAGGACAAAGGTCAGAGCTACGCCAGTGA,4.27,5.92,5.23,1.08,5.45,3.35,0.581,1.03
ATCTCTAGGTAACCAAGTTCAGTGTATGCCGAAC,1.47,0.771,0.637,0.982,0.429,1.48,0.867,2.85
ATTGAAAGGTCGAGGTGAGTATAGAGAAAGGGAA,3.09,4.26,4.24,1.13,4.51,3.18,1.04,1.18
TAGCCTAGGTGATGGGCCAGTATACCACGCGAAC,-0.0783,-0.276,-0.196,-1.47,-0.236,-0.153,-0.23,-0.76
CGTCAAAGTTCAACTAAGGTACCGTAAAGCACGC,4.34,5.81,6.61,4.77,5.35,4.81,0.671,4.06
TAGCCTAGGTCAGATCGAGCCAGTATACGCTATA,1.71,2.36,3.3,-0.301,1.23,1.61,-0.233,-0.594
TTACCAAGGTGAAAGGTCGTTGTTGCACGCCTTG,2.51,3.79,1.79,0.868,5.4,3.45,1.38,1.08
AGAATGAGGTTATACGTAGATCGGGGAAGAAAGT,0.901,1.6,0.926,2.14,2.27,2.12,0.732,0.909
TCTAGTTGGTCACGGAGGTCGCACACGACGGGTA,2.48,2.11,2.3,0.614,2.16,1.91,0.625,1.18
CTCGAAAGGTCGTGCACAGGTGAGTATACCAAAC,3.18,5.89,4.46,2.16,5.32,3.21,0.254,1.42
